Test results: the supplement of paper PMC9262897, “Low-cost anti-mycobacterial drug discovery using engineered E. coli” (Nature Communications, 2022)
Structures can show the parent of a compound that is named as a salt. ± gives the standard deviation of the averaged measurements.

Columns and labels:
Assay in all cases: growth (OD600 after 10 h); higher = more growth (less inhibition)
[1] = test system: E. coli TESEC Alr+ wild-type control; details: compound 0.1 mM; raw OD600 reference: median of DMSO wells 0.241, cell-free background 0.041
Procedure: (§1)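 TESEC Mtb Alr E. coli, or the Alr+ wild-type control, in 384-well plates with Prestwick library compounds at 0.1 mM and 1% DMSO, across arabinose induction levels of 1E3 to 1E7 nM. Growth is read as OD600 after 10 h at 37 °C in triplicate biological replicates.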

E. coli TESEC Mtb Alr [2] = details: compound 0.1 mM
Procedure: as §1

E. coli TESEC Mtb Asd = details: compound 0.1 mM
Procedure: (§2)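 TESEC E. coli strains in which the native enzyme is deleted and replaced by arabinose-inducible Mtb Asd, DapB, CysH or TrpD, each grown in its selective medium. Strains were screened against the Prestwick library at 0.1 mM and 1% DMSO in 384-well format at low and high arabinose induction. Growth is read as OD600 after 10 h in triplicate.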

E. coli TESEC Mtb DapB = details: compound 0.1 mM
Procedure: as §2

[3] = test system: E. coli TESEC Alr+ wild-type control; details: compound 0.1 mM; raw OD600 reference: median of DMSO wells 0.49, cell-free background 0.052
Procedure: (§3)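 TESEC Mtb Alr E. coli (ΔaraC ΔtolC ΔentC Δalr ΔdadX, arabinose-inducible Mtb Alr) or the Alr+ wild-type control strain, grown in defined M9-fructose medium without D-alanine in 96-well plates with Prestwick library compounds at 0.1 mM and 1% DMSO. Low Alr induction is 0.1 µM arabinose and high induction is 10 mM arabinose.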

E. coli TESEC Mtb Alr [4] = details: compound 0.1 mM; remark: listed apart in the source
Procedure: as §3

[5] = arabinose 1000 nM, raw OD600 reference: median of DMSO wells 0.294, cell-free background 0.041
[6] = arabinose 10000 nM, raw OD600 reference: median of DMSO wells 0.264, cell-free background 0.041
[7] = arabinose 100000 nM, raw OD600 reference: median of DMSO wells 0.201, cell-free background 0.041
[8] = arabinose 1000000 nM, raw OD600 reference: median of DMSO wells 0.193, cell-free background 0.041
[9] = arabinose 10000000 nM, raw OD600 reference: median of DMSO wells 0.146, cell-free background 0.041
[10] = arabinose induction (level): High, raw OD600 reference: median of DMSO wells 0.331, cell-free background 0.041
[11] = arabinose induction (level): Low, raw OD600 reference: median of DMSO wells 0.417, cell-free background 0.041
[12] = arabinose induction (level): High, raw OD600 reference: median of DMSO wells […], cell-free background 0.041
[13] = arabinose induction (level): Low, raw OD600 reference: median of DMSO wells 0.227, cell-free background 0.041
[14] = arabinose 100 nM, raw OD600 reference: median of DMSO wells 0.413, cell-free background 0.052
[15] = arabinose 10000000 nM, raw OD600 reference: median of DMSO wells […], cell-free background 0.052

| SMILES | growth [1] | growth (E. coli TESEC Mtb Alr [2]; [5]) | growth (E. coli TESEC Mtb Alr [2]; [6]) | growth (E. coli TESEC Mtb Alr [2]; [7]) | growth (E. coli TESEC Mtb Alr [2]; [8]) | growth (E. coli TESEC Mtb Alr [2]; [9]) | growth (E. coli TESEC Mtb Asd; [10]) | growth (E. coli TESEC Mtb Asd; [11]) | growth (E. coli TESEC Mtb DapB; [12]) | growth (E. coli TESEC Mtb DapB; [13]) | growth [3] | growth (E. coli TESEC Mtb Alr [4]; [14]) | growth (E. coli TESEC Mtb Alr [4]; [15]) |
| --- | --- | --- | --- | --- | --- | --- | --- | --- | --- | --- | --- | --- | --- |
| CN1CCC(OC(c2ccccc2)c2ccccc2)CC1 [Diphenylpyraline hydrochloride] | 0.221 ± 0.013 | 0.294 ± 0.021 | 0.256 ± 0.0056 | 0.162 ± 0.0083 | 0.141 ± 0.0025 | 0.1486 ± 0.0014 | 0.237 ± 0.035 | 0.461 ± 0.077 | 0.211 ± 0.013 | 0.246 ± 0.0048 | 0.47 ± 0.021 | 0.4078 ± 0.0034 | 0.303 ± 0.015 |
| COC(=O)C1=C(C)NC(C)=C(C(=O)OCC(C)C)C1c1ccccc1[N+](=O)[O-] (centres undefined) [Nisoldipine] | 0.0411 ± 0.00044 | 0.189 ± 0.022 | 0.1989 ± 0.0016 | 0.133 ± 0.0061 | 0.101 ± 0.011 | 0.112 ± 0.0029 | 0.0578 ± 0.0013 | 0.0593 ± 0.0039 | 0.122 ± 0.0061 | 0.114 ± 0.0044 | 0.433 ± 0.007 | 0.386 ± 0.0062 | 0.223 ± 0.012 |
| Cc1c(O)c(=O)n(-c2ccccc2)n1C [Antipyrine, 4-hydroxy] | 0.2468 ± 0.00085 | 0.289 ± 0.012 | 0.252 ± 0.0096 | 0.211 ± 0.0099 | 0.182 ± 0.004 | 0.154 ± 0.0051 | 0.338 ± 0.034 | 0.375 ± 0.01 | 0.184 ± 0.01 | 0.206 ± 0.032 | 0.507 ± 0.069 | 0.405 ± 0.0081 | 0.37 ± 0.033 |
| C=C1/C(=C\C=C2/CCC[C@]3(C)[C@@H]([C@H](C)/C=C/[C@@H](O)C4CC4)CC[C@@H]23)C[C@@H](O)C[C@@H]1O [Calcipotriene] | 0.0539 ± 0.0078 | 0.0502 ± 0.0045 | 0.0544 ± 0.0042 | 0.0504 ± 0.0018 | 0.0524 ± 0.0013 | 0.056 ± 0.0013 | 0.0646 ± 0.0023 | 0.0613 ± 0.0049 | 0.158 ± 0.078 | 0.0652 ± 0.0025 | 0.0607 ± 0.0046 | 0.234 ± 0.12 | 0.0671 ± 0.0016 |
| CC(=O)[C@H]1CC[C@H]2[C@@H]3C=CC4=CC(=O)CC[C@@]4(C)[C@@H]3CC[C@]12C [Dydrogesterone] | 0.103 ± 0.005 | 0.154 ± 0.041 | 0.207 ± 0.0034 | 0.085 ± 0.0042 | 0.0856 ± 0.0016 | 0.0751 ± 0.0014 | 0.225 ± 0.038 | 0.402 ± 0.068 | 0.176 ± 0.0054 | 0.189 ± 0.0083 | 0.318 ± 0.0089 | 0.371 ± 0.021 | 0.101 ± 0.022 |
| CCn1cc(C(=O)O)c(=O)c2cc(F)c(N3CCNCC3)cc21 [Norfloxacin] | 0.04437 ± 0.00025 | 0.0427 ± 0.00078 | 0.0398 ± 0.00098 | 0.0437 ± 0.00036 | 0.0398 ± 0.0006 | 0.0437 ± 0.00035 | 0.0546 ± 0.0041 | 0.0626 ± 0.0092 | 0.0581 ± 0.00065 | 0.0745 ± 0.015 | 0.0524 ± 0.0022 | 0.0551 ± 0.002 | 0.05117 ± 0.00047 |
| CN(C)CC/C=C1/c2ccccc2COc2ccc(CC(=O)O)cc21 [Olopatadine hydrochloride] | 0.2304 ± 0.0017 | 0.281 ± 0.0096 | 0.276 ± 0.0029 | 0.179 ± 0.014 | 0.231 ± 0.013 | 0.126 ± 0.0042 | 0.256 ± 0.056 | 0.328 ± 0.089 | 0.198 ± 0.011 | 0.233 ± 0.015 | 0.589 ± 0.097 | 0.425 ± 0.0062 | 0.361 ± 0.013 |
| Nc1nnc(-c2cccc(Cl)c2Cl)c(N)n1 [Lamotrigine] | 0.14 ± 0.0084 | 0.206 ± 0.028 | 0.203 ± 0.0052 | 0.216 ± 0.014 | 0.21 ± 0.0054 | 0.179 ± 0.0078 | 0.236 ± 0.025 | 0.168 ± 0.019 | 0.213 ± 0.015 | 0.132 ± 0.0074 | 0.46 ± 0.021 | 0.413 ± 0.029 | 0.386 ± 0.029 |
| NC(=O)c1ccc[n+]([C@@H]2O[C@H](COP(=O)([O-])OP(=O)(O)OC[C@H]3O[C@@H](n4cnc5c(N)ncnc54)[C@H](O)[C@@H]3O)[C@@H](O)[C@H]2O)c1 [Nadide] | 0.282 ± 0.006 | 0.363 ± 0.018 | 0.339 ± 0.0072 | 0.238 ± 0.031 | 0.245 ± 0.0026 | 0.175 ± 0.0086 | 0.428 ± 0.012 | 0.441 ± 0.0097 | 0.21 ± 0.0067 | 0.216 ± 0.02 | 0.564 ± 0.14 | 0.415 ± 0.025 | 0.416 ± 0.0063 |
| CCCCC[C@H](O)/C=C/[C@H]1[C@H](O)CC(=O)[C@@H]1CCCCCCC(=O)O [Alprostadil] | 0.215 ± 0.0055 | 0.284 ± 0.0052 | 0.23 ± 0.0057 | 0.176 ± 0.0091 | 0.163 ± 0.0042 | 0.126 ± 0.0061 | 0.243 ± 0.046 | 0.279 ± 0.082 | 0.154 ± 0.008 | 0.177 ± 0.032 | 0.503 ± 0.07 | 0.364 ± 0.018 | 0.299 ± 0.017 |
| CSc1ccc2c(c1)C(N1CCN(C)CC1)Cc1ccccc1S2 (centres undefined) [Methiothepin maleate] | 0.0405 ± 0.00044 | 0.0412 ± 0.0021 | 0.0394 ± 0.00042 | 0.04073 ± 0.00025 | 0.03917 ± 5.8e-05 | 0.0411 ± 0.0013 | 0.0562 ± 0.0036 | 0.0503 ± 0.0057 | 0.0514 ± 0.00083 | 0.0485 ± 0.00094 | 0.04833 ± 0.00021 | 0.293 ± 0.21 | 0.0516 ± 0.00053 |
| CC(=O)O[C@H]1C(=O)[C@@]2(C)[C@H]([C@H](OC(=O)c3ccccc3)[C@]3(O)C[C@H](OC(=O)[C@H](O)[C@@H](NC(=O)c4ccccc4)c4ccccc4)C(C)=C1C3(C)C)[C@]1(OC(C)=O)CO[C@@H]1C[C@@H]2O [Paclitaxel] | 0.23 ± 0.013 | 0.285 ± 0.019 | 0.255 ± 0.024 | 0.222 ± 0.019 | 0.2 ± 0.015 | 0.179 ± 0.018 | 0.34 ± 0.051 | 0.385 ± 0.079 | 0.209 ± 0.006 | 0.279 ± 0.059 | 0.554 ± 0.03 | 0.429 ± 0.014 | 0.336 ± 0.033 |
| CC[C@H]1OC(=O)[C@H](C)[C@@H](O[C@H]2C[C@@](C)(OC)[C@@H](O)[C@H](C)O2)[C@H](C)[C@@H](O[C@@H]2O[C@H](C)C[C@H](N(C)C)[C@H]2O)[C@](C)(O)C[C@@H](C)C(=O)[C@H](C)[C@@H](O)[C@]1(C)O [Erythromycin] | 0.04107 ± 0.00038 | 0.0413 ± 0.0016 | 0.03973 ± 5.8e-05 | 0.0421 ± 0.0013 | 0.0401 ± 0.0001 | 0.0414 ± 0.00076 | 0.0563 ± 0.0023 | 0.0536 ± 0.0019 | 0.04857 ± 0.00045 | 0.052 ± 0.0057 | 0.0538 ± 0.0043 | 0.0567 ± 0.0002 | 0.05153 ± 0.00031 |
